ELG1 repair inh: ELG1-dependent DNA repair inhibition | actives 2.3% (n = 330,000) | AID 504467 | HEK293T ELG1-luciferase reporter, luminescence, 16 h; DNA damage induced by 5-fluorouridine | Potency, µM (top dose mostly 46.1 µM), for inactives: at the top dose activity change, negative = inhibition, usual class: inhibitors; note: potency is the fitted concentration of half-maximal effect; nearly all actives have a fitted effect of over 55% in size
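In this reporter screen, reduction of luminescence relative to DMSO vehicle indicated activity. Compounds and 5-fluorouridine were added together to 2,000 cells per well, incubated for 16 hr at 37 °C, then developed with ONE-Glo.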
HT1080-NT tox: kills 2HG-producing HT-1080-NT fibrosarcoma cells; HT-1080-NT fibrosarcoma viability, CellTiter-Glo ATP luminescence, 48 h; Potency, µM (titrated, usually from 46.1 µM), inactives show top-dose activity, negative = less viability, most hits filed as cytotoxic; actives 1.6% (n = 360,000); AID 686970;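 note: NT is the 2HG producing partner of a matched IDH1 knockdown line; potency is the fitted concentration of half-maximal effect; 0% = DMSO-treated cells and -100% = media-only wells without cells; nearly all actives have a fitted effect of over 55% in size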
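Luminescent CellTiter-Glo readout after 48 hours of compound exposure at 37 degrees C defined viability of HT-1080-NT cells. Activity was normalized to DMSO wells and cell-free media wells; concentration-response curves were fitted and assigned curve classes.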
TDP1 cell noCPT: qHTS for Inhibitors of human tyrosyl-DNA phosphodiesterase 1 (TDP1): qHTS in cells in absence of CPT | AID 686978, 2013 | Potency, µM (doses to about 46.2 µM), inactives show at the highest dose activity change, negative = growth inhibition, usual class: inhibitors | actives 15% (n = 420,000) | DT40 Tdp1-/- hTDP1 cells, no CPT, ATP luminescence, 48 h; note: potency is the fitted concentration of half-maximal effect; nearly all actives have a fitted effect of over 55% in size
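Chicken DT40 Tdp1-/- cells stably complemented with human TDP1 were seeded at 400 cells/well with DMSO in place of 20 nM camptothecin. After compound pinning, cells grew at least 48 hr at 37 °C; viability read by CellTiter-Glo luminescence.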
DT40 TDP1 CPT: growth inhibition of DT40 Tdp1-/-;hTDP1 cells with camptothecin (screen for TDP1 inhibitors); AID 686979; actives 12% (n = 420,000); chicken DT40 Tdp1-/-;hTDP1 cells + 20 nM CPT, ATP luminescence, 48 h; Potency, µM (top dose mostly 46.2 µM), for inactives: at the highest dose activity change, negative = growth inhibition, actives largely listed as inhibitors; note: potency is the fitted concentration of half-maximal effect; nearly all actives have a fitted effect of over 55% in size
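Chicken DT40 Tdp1-/- cells complemented with human TDP1, 400 cells/well, exposed to compounds plus 20 nM camptothecin for at least 48 h at 37 C; viability read as ATP content by CellTiter-Glo luminescence.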
IL1B secr inh: blocks inflammasome-driven IL-1 beta release; actives 4.7% (n = 360,000); AID 743279; activity change, % at 57.5 µM; THP-1 LPS/ATP IL-1B secretion, AlphaLISA, 16 h; stronger effect = lower value; in the data active = activity change below about -50%; inconclusive = mostly about -30% to -49%
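Secreted IL-1B measured by AlphaLISA bead assay after 16 h compound exposure of THP-1 cells; compounds (final up to 57.5 uM) added 1 h before LPS (250 ng/mL) and ATP (1.25 mM) stimulation; lower signal means less secretion.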
HT1080 IDH1KD tx: kills HT-1080 cells with IDH1 knockdown; Potency, µM (series often up to 46.1 µM), without a hit: top-dose activity, negative = toxicity, actives largely listed as cytotoxic; HT-1080 IDH1 knockdown viability, ATP luminescence, 48 h; actives 2% (n = 360,000); AID 686971;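 note: potency is the fitted concentration of half-maximal effect; 0% = DMSO wells and -100% = cell-free medium wells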
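After a 2 h attachment period, IDH1KD HT-1080 cells took pin-transferred compound for 48 h at 37 °C; ATP-based luminescence after 10 min room-temperature reagent incubation reported viability.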
* hit, by the source's call; [ ] = remark or other dose. Shown are actives, neighbours in structure and some others; about 19% of the full set was active somewhere. Unless noted, calls come from the whole dose curve; as a rule, active = well fitted curve in the direction sought with a large enough effect; inconclusive = small, poorly fitted or top-dose-only effect, or another doubt; inactive = no such curve, though single readings can be large; an effect the other way counts as inactive or inconclusive. Unless noted, % is set by controls: 0 for no effect and ±100 for the full control effect.

`CCOc1ccc(-n2c(SCc3ccc(C(=O)OC)o3)nc3c([nH]c4ccccc43)c2=O)cc1` gave TDP1 cell noCPT inconclusive and DT40 TDP1 CPT 23µM*.
`O=C(CCNC(=O)c1ccc(Br)cc1)Nc1cccc(S(=O)(=O)N2CCCCCC2)c1` gave ELG1 repair inh inconclusive, HT1080-NT tox 1%, TDP1 cell noCPT inconclusive, DT40 TDP1 CPT 13µM*, IL1B secr inh -18 and HT1080 IDH1KD tx -7%.
`O=C(CN(C(=O)c1ccccc1Cl)C1CCCCC1)Nc1ccc(Cl)c([N+](=O)[O-])c1` gave ELG1 repair inh inconclusive, HT1080-NT tox -27%, TDP1 cell noCPT inconclusive, DT40 TDP1 CPT inconclusive, IL1B secr inh inconclusive and HT1080 IDH1KD tx inconclusive.
`COc1ccc(CNn2c(-c3cccc(C)c3)nc3ccccc3c2=O)cc1OC` gave ELG1 repair inh 15µM*, HT1080-NT tox 0%, TDP1 cell noCPT inconclusive, DT40 TDP1 CPT inconclusive, IL1B secr inh -14 and HT1080 IDH1KD tx 8%.
`OC[C@H]1O[C@H](c2nc(-c3nc(-c4cccc(-n5cccc5)c4)no3)cs2)C[C@@H]1O` gave HT1080-NT tox -17%, TDP1 cell noCPT inconclusive, DT40 TDP1 CPT inconclusive, IL1B secr inh -3 and HT1080 IDH1KD tx inconclusive.
Screening CN(C(=O)c1ccc(OC2CCN(C(=O)c3cccnc3)CC2)cc1)C1CCCCC1 returned ELG1 repair inh 3%, HT1080-NT tox 5%, TDP1 cell noCPT inconclusive, DT40 TDP1 CPT inconclusive, IL1B secr inh -5 and HT1080 IDH1KD tx 4%.
Screening Cc1sc2ncnc(N3CCC(C(=O)Nc4cc(C(F)(F)F)ccc4OCC(F)(F)F)CC3)c2c1C returned HT1080-NT tox -9%, TDP1 cell noCPT 18µM*, DT40 TDP1 CPT inconclusive, IL1B secr inh -56* and HT1080 IDH1KD tx -10%.
Screening CCC(CC)C1C(C#N)=C(N)Oc2n[nH]c(-c3ccccc3)c21 (stereo not drawn) returned ELG1 repair inh inconclusive, HT1080-NT tox inconclusive, TDP1 cell noCPT 26µM*, DT40 TDP1 CPT inconclusive, IL1B secr inh -30 and HT1080 IDH1KD tx -20%[9.24 µM].
`Cc1ccc(-c2nc3cccc(C)n3c2Nc2ccc(F)cc2)o1` gave HT1080-NT tox -19%, TDP1 cell noCPT 10µM*, DT40 TDP1 CPT inconclusive and HT1080 IDH1KD tx -20%.
`N/C(=N\OC(=O)c1ccc([N+](=O)[O-])cc1Cl)c1ccccn1` gave ELG1 repair inh inconclusive, HT1080-NT tox 6%, TDP1 cell noCPT inconclusive, DT40 TDP1 CPT -30%, IL1B secr inh inconclusive and HT1080 IDH1KD tx -1%.
O=C(CSc1nnc(-c2ccc(O)cc2)n1Cc1ccco1)c1cccs1 was read as ELG1 repair inh 1%, HT1080-NT tox 5%, TDP1 cell noCPT inconclusive, DT40 TDP1 CPT inconclusive, IL1B secr inh -3 and HT1080 IDH1KD tx -11%.
`O=P(OCC1CC1)(c1ccccc1)c1ccccc1` gave ELG1 repair inh 11%, HT1080-NT tox 9%, TDP1 cell noCPT 14%, DT40 TDP1 CPT -1%, IL1B secr inh 7 and HT1080 IDH1KD tx 5%.
CCCCOc1ccc(C(=O)N2CCC(C)CC2)cc1 was read as ELG1 repair inh 29%, HT1080-NT tox -6%, TDP1 cell noCPT -22%, DT40 TDP1 CPT -21%, IL1B secr inh inconclusive and HT1080 IDH1KD tx -4%.
